Test results from PubChem BioAssay (NCI).
The panel holds about 79,000 compounds, 15% with a hit somewhere; the sample as a whole holds those more often. Cut-off read from the data, not from the text of the source: active = growth inhibition above about 70%; inactive = the rest.

What was measured:
[1] = NCI Yeast Anticancer Drug Screen. Data for the rad50 strain (AID 155);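 note: 0% = growth of vehicle-only cultures of the same strain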; details: S. cerevisiae rad50 strain growth inhibition; at 50.0 µM; hits give high values
Method in brief: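 Relative growth inhibition (compound vs vehicle) was measured in yeast with a defined repair-gene alteration.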

[2] = NCI Yeast Anticancer Drug Screen. Data for the mec2-1 strain (AID 157); details: S. cerevisiae mec2-1 strain, at 50.0 µM, hits give high values
Method in brief: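 Growth inhibition is read against vehicle-treated controls after compound exposure of the mec2-1 yeast strain, which is defective in DNA damage repair or cell cycle control.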

[3] = NCI Yeast Anticancer Drug Screen. Data for the sgs1 mgt1 strain (AID 161);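 note: 0% = growth of cultures given vehicle only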; details: S. cerevisiae sgs1 mgt1 strain, at 50.0 µM, hits give high values
Method in brief: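 Percent growth inhibition was derived by comparing compound-exposed mutant yeast with vehicle-exposed cultures. The strain carries alterations in DNA damage repair.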

[4] = NCI Yeast Anticancer Drug Screen. Data for the cln2 rad14 strain (AID 165);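 note: 0% = growth equal to vehicle treated cultures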; details: S. cerevisiae cln2 rad14 strain, at 50.0 µM, hits give high values
Method in brief: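 Growth inhibition, relative to vehicle-treated controls, is the read-out. The test organism is a yeast strain with defined genetic alterations, cln2 rad14.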

[5] = NCI Yeast Anticancer Drug Screen. Data for the bub3 strain (AID 167); details: S. cerevisiae bub3 mutant strain, at 50.0 µM, hits give high values
Method in brief: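 Screening used yeast with an engineered genetic alteration affecting cell cycle control. Compound-exposed cultures were compared with vehicle cultures, and reduced growth was taken as inhibition.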

[6] = NCI Yeast Anticancer Drug Screen. Data for the mlh1 rad18 strain (AID 175); details: S. cerevisiae mlh1 rad18 strain growth inhibition; at 50.0 µM; hits give high values
Method in brief: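 Cells of a genetically altered yeast strain, deficient in DNA damage repair, were treated with compound. Their growth was then compared with that of vehicle-treated cultures to give inhibition.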

Measured: growth inhibition

CC(=O)OC(C)(C)/C=C/C(=O)[C@](C)(O)[C@H]1[C@H](O)C[C@@]2(C)[C@@H]3CC=C4[C@@H](C=C(O)C(=O)C4(C)C)[C@]3(C)C(=O)C[C@]12C
inactive: [1] -4.6% | [2] -36.5% | [3] -14.6% | [4] -10.8% | [5] -15.7%

N.N.N.N.N.O=C([O-])C(=O)[O-].[Co+3].[O-][Cl+3]([O-])([O-])O.[O-][Cl+3]([O-])([O-])[O-]
inactive: [1] -12.3% | [2] 11.8% | [3] -22.9% | [4] 6.2% | [5] 0.8% | [6] -12.7%

COc1c2occc2c(CCl)c2ccc(=O)oc12
inactive: [1] 26.6% | [2] 11.2% | [3] 14.3% | [4] 24.4% | [5] 5.8%

COc1nc(N2CCNCC2)nc2c1CCCC2
inactive: [1] 4.85% | [2] -10.7% | [3] -21.1% | [4] 17.8%

CC(C)c1cc2c(cc1O)C1(C)CCCC(C)(C)C1=CC2=O (stereo unspecified)
inactive: [1] -1.65% | [2] -28.9% | [3] -8.15% | [4] -17% | [5] -5.8%

C[Si]1(C)CCCC2(C1)C(=O)NC(=O)NC2=O
inactive: [1] -31.6% | [2] -17.3% | [3] -9% | [4] -1.75% | [5] -4.2%

CC1(Cl)C(=O)NC(=O)NC1O (stereo unspecified)
inactive: [1] 4.45% | [2] 2.5% | [3] 12.2% | [4] 20.4% | [5] 0.1%

O=C(O)c1cc([N+](=O)[O-])cc([N+](=O)[O-])c1
inactive: [1] -3% | [2] 1.3% | [3] 2.75% | [4] -34.2% | [5] -30.9%

Nc1ccc(C(=O)O)cc1[As](O)O
inactive: [1] -15.1% | [2] -4.05% | [3] 5.95% | [4] -6.4% | [5] 0.6%

CNC(=O)O/N=C(\SC)C(=O)N(C)C
inactive: [1] -39.9% | [2] -27.2% | [3] -5.05% | [4] -31.2% | [5] -3.1%

C/C=C(/C)C(=O)O[C@H]1CCN2CC=C(COC(=O)[C@@](O)([C@H](C)OC)C(C)(C)O)[C@H]12
inactive: [1] -17% | [2] -15.8% | [3] 3.65% | [4] 11.6% | [5] 7.55%

CC(=O)OC1CCC2(C)C(CCC3C2CCC2(C)C3CC(CC(=O)O)C2OC(C)=O)C1 (stereo unspecified)
inactive: [1] 16.5% | [2] 18.8% | [3] 7.3% | [4] -0.5% | [5] 3.3%

O=c1[nH]cc([N+](=O)[O-])cc1[N+](=O)[O-]
inactive: [1] 1.5% | [2] -16.6% | [3] -2.25% | [4] 22.7% | [5] -15.6%

ClC1=C(Cl)C2(Cl)C3C4CC(C5OC45)C3C1(Cl)C2(Cl)Cl (stereo unspecified)
inactive: [1] 27.4% | [2] -16.6% | [3] 1.25% | [4] 15.5% | [5] 9.75%

O=C(Cc1nc2ccccc2c(=O)n1-c1c(Cl)cccc1Cl)c1ccncc1
inactive: [1] 2.45% | [2] 7.95% | [3] 7.1% | [4] -25.6% | [5] -2.95%

O=C(c1ccccc1)c1ccc2n[se]nc2c1
inactive: [1] -32.4% | [2] 10.2% | [3] 18.2% | [4] 4.65% | [5] 17.1% | [6] 25.5%

CN1CCC(O)(c2ccccc2)C(O)C1 (stereo unspecified)
inactive: [1] 11.2% | [2] 29.1% | [3] 23.5% | [4] 32.3% | [5] -4%

Cc1ccc([Se][Se]c2ccc(C)cc2)cc1
inactive: [1] 55.5% | [2] 10.7% | [3] 35.6% | [4] 30.1% | [5] 41%

CCCC(=O)OC1C(c2ccc(=O)oc2)C2(C)CCC3C(CCC4CC(OC(C)=O)CCC43C)C23OC13 (stereo unspecified)
inactive: [1] 1.55% | [2] -16.9% | [3] 1.5% | [4] 9.6% | [5] -5.95%

CC(C)=NNC1=NC(C)(C)P(=O)(N2CCCC2C(=O)O)S1 (stereo unspecified)
inactive: [1] 0.8% | [2] -12.4% | [3] -0.45% | [4] -2.3% | [5] 5.25%

CC1CN1P(=O)(N1CCc2ccccc21)N1CC1C (stereo unspecified)
inactive: [1] -21.8% | [2] -7.9% | [3] -5.6% | [4] -24.7% | [5] 5.9%

O=C(CCC1CCCCN1)Nc1ccc2c(c1)C(=O)c1ccc(NC(=O)CCN3CCCCC3)cc1C2=O (stereo unspecified)
inactive: [1] 6.2% | [2] 9.2% | [3] -1.9% | [4] 9.3% | [5] -12.6%

Nc1nc(-c2ccccc2)c[se]1
inactive: [1] 63.6% | [2] 32.3% | [3] 30.6% | [4] 16.6% | [5] -7.65%

NC(=O)C[N+](=O)[O-]
inactive: [1] -16.9% | [2] 17% | [3] -11.4% | [4] 11% | [5] -2.35%

Oc1ccccc1C=NCCN=Cc1ccccc1O.[Cu]
inactive: [1] 15.4% | [2] -25.9% | [3] -4.75% | [4] -36.4% | [5] 3.55% | [6] -7.7%

CP1(=O)CC23CCCCC2(C1)O3 (stereo unspecified)
inactive: [1] 2% | [2] -29.9% | [3] -3.3% | [4] -44.2% | [5] -15%

O=S(c1ccc(Cl)cc1)c1ccc(Cl)cc1
inactive: [1] 1.55% | [2] 17.9% | [3] 33.5% | [4] -66.2% | [5] 13.6%

N#CC1OC1c1cccnc1 (stereo unspecified)
inactive: [1] 3.9% | [2] -1.45% | [3] -4.45% | [4] 20.6% | [5] 29.3%

COc1ccc(CC(N)c2nn[nH]n2)cc1 (stereo unspecified)
inactive: [1] 4.1% | [2] -1% | [3] -1.1% | [4] -23.1% | [5] 8.15%

CCN1CCc2cc(OC)c(OC)cc2C1
inactive: [1] 0.15% | [2] 4.7% | [3] 6.45% | [4] -25.9% | [5] -0.6%

C=CCNCC(O)c1ccccc1 (stereo unspecified)
inactive: [1] 13.5% | [2] -14.2% | [3] -11.8% | [4] 6.7% | [5] 6.5%

CC1=CP(=O)(OC(C)C)CC(C)=C1Cl (stereo unspecified)
inactive: [1] 33.7% | [2] -6.9% | [3] -11.4% | [4] -9.55% | [5] -25.8%

N#Cc1ccc([N+](=O)[O-])cc1
inactive: [1] -1.15% | [2] 9.25% | [3] 1.7% | [4] 1.2% | [5] -43.8%

CC(NC(=O)c1ccccc1)N(C)[N+](=O)[O-] (stereo unspecified)
inactive: [1] -3.7% | [2] 4% | [3] 2.5% | [4] -13.4% | [5] 5.45%

O=C(O)C(F)F
inactive: [1] -16.9% | [2] -1.2% | [3] -18.2% | [4] -31% | [5] -15.3%

Clc1cccc(Cl)c1NC1=NCCS1
inactive: [1] -11.7% | [2] -20.8% | [3] 12.7% | [4] 6.1% | [5] -2.25%

Cc1ccc(S(=O)(=O)Nc2cc(C)cc(CCN)c2C)cc1
inactive: [1] 17.1% | [2] -11.6% | [3] -14.6% | [4] 4.75% | [5] 5.5%

O=CNC(CSC(c1ccccc1)c1ccccc1)C(=O)O (stereo unspecified)
inactive: [1] 0.25% | [2] -5.55% | [3] -10.9% | [4] -26.4% | [5] 20.2%

Oc1ccc(O)c(Br)c1
inactive: [1] 18.8% | [2] 5.9% | [3] 28.1% | [4] -21.3% | [5] -4.85%

Cn1c2c(c3ccccc31)CCN1OCC=C[C@@H](C(=O)O)[C@@H]21
inactive: [1] -8.3% | [2] 3.15% | [3] -6.3% | [4] 5.55% | [5] 42.3% | [6] -8.85%

CC(=O)N(N=O)c1cc(Cl)ccc1Cl
inactive: [1] -2.75% | [2] -11.1% | [3] 3.15% | [4] -2.15% | [5] -5.5% | [6] -1.45%

Oc1ccccc1/C=N/C(O)C(Cl)(Cl)Cl (stereo unspecified)
inactive: [1] 30.2% | [2] 31.6% | [3] 34.9% | [4] 41.3% | [5] 48.1% | [6] 30.6%

CCOP(=O)(CCP(=O)(OCC)OCC)OCC.C[CH2][Sn]([Cl])([Cl])[CH2]C
inactive: [1] 42.9% | [2] 52.1% | [3] 45.5% | [4] 46% | [5] 42.1% | [6] 41%
